Sampled rows, rich in hits. Any-hit rate of the full collection: about 6.3%.
Mdm2-MdmX inh: inhibitors of human Mdm2-MdmX association, primary screen, cell-based, luminescence, split luciferase, SaOS-2, uHTS; Protein Mdm4 (Homo sapiens) + E3 ubiquitin-protein ligase Mdm2 (Homo sapiens), …; SaOS-2 split-luciferase Mdm2/MdmX complementation; inhibition, % at 8 µM; hit rate 3% among 330,000; AID 485346, 2010;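 active = inhibition of at least 50% at 8 µM in the primary screen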
Target sequence (O15151 whole entry, looked up): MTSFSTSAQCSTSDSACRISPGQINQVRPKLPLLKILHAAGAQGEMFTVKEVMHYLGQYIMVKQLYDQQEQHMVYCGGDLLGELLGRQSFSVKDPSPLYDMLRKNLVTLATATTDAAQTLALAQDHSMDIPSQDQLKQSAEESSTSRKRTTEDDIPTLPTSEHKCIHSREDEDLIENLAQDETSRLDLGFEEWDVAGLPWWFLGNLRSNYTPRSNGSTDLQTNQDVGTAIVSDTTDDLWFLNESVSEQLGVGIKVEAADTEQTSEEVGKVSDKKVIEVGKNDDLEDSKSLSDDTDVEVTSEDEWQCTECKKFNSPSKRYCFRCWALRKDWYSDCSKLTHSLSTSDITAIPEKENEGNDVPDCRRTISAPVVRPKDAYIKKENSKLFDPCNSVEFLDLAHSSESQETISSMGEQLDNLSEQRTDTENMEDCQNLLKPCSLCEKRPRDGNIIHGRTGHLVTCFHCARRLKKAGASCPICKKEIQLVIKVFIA
Target sequence (Q00987 whole entry, looked up): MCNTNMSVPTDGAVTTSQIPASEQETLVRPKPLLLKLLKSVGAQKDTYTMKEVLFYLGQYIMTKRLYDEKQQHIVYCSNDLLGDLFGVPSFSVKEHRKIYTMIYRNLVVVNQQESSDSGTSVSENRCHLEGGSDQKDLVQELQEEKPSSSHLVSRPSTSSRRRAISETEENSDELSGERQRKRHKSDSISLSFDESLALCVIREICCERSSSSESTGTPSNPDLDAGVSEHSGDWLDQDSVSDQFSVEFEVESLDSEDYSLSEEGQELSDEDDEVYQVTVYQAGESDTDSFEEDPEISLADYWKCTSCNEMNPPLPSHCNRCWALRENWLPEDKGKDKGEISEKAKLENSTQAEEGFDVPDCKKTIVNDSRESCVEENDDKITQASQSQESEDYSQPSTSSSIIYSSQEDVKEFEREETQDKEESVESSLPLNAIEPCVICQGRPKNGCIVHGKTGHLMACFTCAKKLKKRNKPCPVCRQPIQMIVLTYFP
TIM10 inh: growth inhibitors of isogenic TIM10 control yeast, primary screen, counter-screen for tim10-1 yeast inhibitor project, luminescence, uHTS | inhibition, % at 10 µM | S. cerevisiae TIM10 strain growth, BacTiter-Glo luminescence, 24 h | hit rate 1.4% among 330,000;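 active = inhibition of 40% or more at the single tested concentration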;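 note: wild-type TIM10 isogenic control strain grown at permissive 25 °C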
tim23-1 inh: growth inhibitors of tim23-1 mutant yeast, primary screen, luminescence, uHTS; S. cerevisiae tim23-1 growth, BacTiter-Glo luminescence, 24 h; inhibition, % at 20 µM; hit rate 1.3% among 330,000;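 active = growth inhibition of the mutant yeast at or above 50%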;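 note: temperature-sensitive mutant grown at 25 °C; plate controls were DMSO-treated mutant yeast for no effect and medium wells lacking yeast for full effect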
tim10-1 inh: growth inhibitors of tim10-1 mutant yeast, primary screen, luminescence, uHTS | inhibition, % at 20 µM | S. cerevisiae tim10-1 ts strain growth, BacTiter-Glo, 24 h | AID 463190, 2010 | hit rate 2.2% among 330,000;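 active = inhibition of at least 40%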;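 note: mutant grown at 25 °C; 0% = DMSO wells with yeast and 100% = wells holding no yeast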
MPTP block: mitochondrial permeability transition pore inhibitors, primary screen, biochemical, isolated mouse mitochondria, absorbance | Ca2+ swelling absorbance, 30 min | inhibition, % at 10 µM | hit rate 1.4% among 360,000 | AID 602449, 2012;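 active = inhibition of 50% or more, scaled per plate between neutral and stimulator controls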;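 note: 0% = DMSO wells given calcium and 100% = 1 mM EGTA wells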
Rh123 counter: fluorescence retest of MPTP screen hits in isolated mitochondria, single concentration | shares compounds with MPTP block | membrane potential, Rhodamine 123 fluorescence | inhibition, % at 10 µM | hit rate 78% among 5,000; in the data active = inhibition above about 22%;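 note: 0% = DMSO vehicle and 100% = positive control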
MPTP swell DR: mitochondrial permeability transition pore inhibitors, dose response, biochemical, absorbance, uHTS hits; shares compounds with MPTP block; isolated mitochondria swelling; IC50, µM; hit rate 58% among 780; AID 651561, 2012; in the data active = IC50 below about 20 µM
MPTP cs DR: fluorescent counter-screen in isolated mitochondria, dose response, counter-screen for MPTP inhibitor project, biochemical, fluorescence, uHTS hits; shares compounds with MPTP block; isolated mitochondria counterscreen, fluorescence read-out; IC50, µM; hit rate 49% among 780; AID 651564, 2012; in the data active = IC50 below about 80 µM
Numbers without * were called inactive; i = inactive; · = no result shown.

SMILES	Mdm2-MdmX inh	TIM10 inh	tim23-1 inh	tim10-1 inh	MPTP block	Rh123 counter	others
FC(F)(F)c1cccc(NC(=S)NNC(=S)NCc2ccccc2)c1	18	30	7	23	79*	72*
O=C(NNC(=O)c1ccccc1O)c1ccc(Cl)c(S(=O)(=O)N2CCc3ccccc32)c1	49	21	19	32	107*	76*
Cc1ccc2nc(N(CCCN(C)C)C(=O)CCc3ccccc3)sc2c1	·	·	·	·	102*	-10	MPTP swell DR=3.7*;MPTP cs DR=>80
O=C(c1cc(COc2ccc3ncccc3c2)on1)N1CCCC1	-1	2	1	-16	52*	70*
CC1=NN(c2ccccc2)C(=O)/C1=C\c1ccc(Oc2ccc([N+](=O)[O-])cc2[N+](=O)[O-])cc1	34	18	27	34	80*	70*
CC(C)Sc1cc(N2CCOCC2)nc(-c2ccccc2)n1	-8	8	23	-7	50*	-9	MPTP swell DR=>100;MPTP cs DR=77*
CSc1cccc(NC(=O)Nc2ccc(Cl)cc2)c1	6	1	13	9	88*	104*
CNC(=O)C12CCC(C)(c3nc4cc(C)c(C)cc4nc31)C2(C)C (configuration not stated)	-17	14	31	27	2	·
CCOC(=O)c1c(N)sc(C(=O)Nc2ccccc2F)c1C	-170	13	30	-39	0	·
CCc1nc2ccc(C(=O)N3CCN(S(=O)(=O)CC)CC3)cn2c1N(CC)CCOC	·	·	·	·	-1	·
COc1ccccc1NS(=O)(=O)c1ccc(N/N=C(\C)C(C)C)c([N+](=O)[O-])c1	-24	20	19	10	76*	55*
CCCCc1cc(=O)oc2cc(OCc3cc(OC)c(OC)c(OC)c3)c(Cl)cc12	37	22	3	8	88*	-4	MPTP swell DR=3*;MPTP cs DR=5*
O=C(Nc1cccc([N+](=O)[O-])c1)Nc1cccc([N+](=O)[O-])c1	45	7	9	15	91*	78*
Cc1ccc(-c2csc3ncnc(N4CCN(S(=O)(=O)c5ccc(C#N)cc5)CC4)c23)cc1	·	·	·	·	0	·
Cc1ccccc1CS(=O)(=O)c1snnc1C	16	-14	-7	-1	0	·
O=C(O)c1cc(-n2nnnc2SCc2ccc([N+](=O)[O-])cc2)ccc1Cl	-22	4	21	-8	0	·
CCOC(=O)[C@@H]1[C@H]2COc3ccc(Br)cc3[C@@H]2N2C(=O)N(c3ccccc3)C(=O)[C@@]12C	7	18	44	31	1	·
O=C(CCCN1C(=O)C(=Cc2ccc3c(c2)OCO3)SC1=S)Nc1ccc(C(=O)O)c(O)c1	·	·	·	·	0	·
O=C(NC1CCCC1)c1cc(COc2ccc3ncccc3c2)on1	28	-7	-1	-13	95*	94*
Cn1c2ccccc2c(=O)c2c(=O)n(C3CCCCCC3)c(C3CCCCC3)nc21	·	·	·	·	88*	5
OCc1ccccc1-c1nc(NCc2ccccc2)nc2ccsc12	·	·	·	·	0	·
CCN(CC)CCNC(=O)c1cc2c(-c3ccc(Cl)cc3)nn(C)c2s1	39	19	6	27	86*	-26
CCN1C(=O)CC(C(C)C)N(C2CCCC2)c2nc(Nc3ccc(C(=O)NC4CCN(C)CC4)cc3OC)ncc21 (configuration not stated)	·	·	·	·	3	·
CC1(C(=O)NS(=O)(=O)c2cccc(Cl)c2)CCN1C(=O)c1cccc2ccccc12 (configuration not stated)	·	·	·	·	0	·
Cc1ccc(NC(=O)c2c(C(F)(F)F)nn(C)c2SCc2cccc(C(F)(F)F)c2)cc1C	-4	3	24	21	68*	83*
SMILES	Mdm2-MdmX inh	TIM10 inh	tim23-1 inh	tim10-1 inh	MPTP block	Rh123 counter	others
COc1ccc(Cl)cc1N1CCN(CCNC(=O)Nc2ccccc2C)CC1	7	18	20	37	94*	-7	MPTP swell DR=i;MPTP cs DR=32*
O=C(C1CCCCC1)N1C[C@H](O)[C@@H](n2cc(C3CC3)nn2)C[C@@H]1c1ccccc1	·	·	·	·	0	·
Cc1cc(NC(=O)c2ccc3sc([C@@H]4O[C@H](CO)[C@H](O)[C@H](O)[C@H]4O)nc3c2)n(C)n1	·	·	·	·	-1	·
CSc1cccc(NC(=S)Nc2ccc(F)cc2)c1	-13	17	13	22	73*	85*
O=C(Nc1ccc2c(c1)OCO2)c1cc(C2CCCCN2C(=O)c2ccc3c(c2)CCO3)on1 (configuration not stated)	·	·	·	·	-1	·
O=C(NC(c1ccc(Cl)cc1)c1cccnc1)C1CCN(CCOc2ccc(Cl)cc2Cl)CC1 (configuration not stated)	·	·	·	·	1	·
CCOC(=O)C1=C(O)c2ccccc2C(=O)/C1=C\c1ccc(CC)cc1	·	·	·	·	67*	77*
CC(C)C1Nc2c(O)cc(Cl)c([N+](=O)[O-])c2C2C=CCC21 (configuration not stated)	·	·	·	·	92*	78*
N#Cc1ccc(NC(=O)Nc2cccc(C#N)c2)cc1	·	·	·	·	72*	100*
CC(=O)N1CCc2c(sc(NC(=O)c3ccc(S(=O)(=O)N(C)CC4CCCO4)cc3)c2C(N)=O)C1 (configuration not stated)	·	·	·	·	0	·
CCOC(=O)Cc1csc(NC(=O)Nc2ccc(Cl)cc2)n1	9	2	8	10	74*	77*
COC(=O)c1cccc(NC(=O)/C=C/c2ccc3c(c2)OCO3)c1	-4	4	33	-27	0	·
O=c1[nH]c2cc3c(cc2cc1C(c1nnnn1C1CCCCC1)N1CCSCC1)OCCO3 (configuration not stated)	4	10	23	12	63*	-2
O=C(Nc1nnc(COc2ccccc2F)s1)Nc1ccccc1F	13	16	17	5	19	·
Cc1cc(C)c(S(=O)(=O)N2CCN(C(=O)c3cc4ccccc4oc3=O)CC2)c(C)c1	-1	10	31	1	-1	·
CCc1c(C(=O)Nc2cc(C)cc(C)c2)[nH]c(C)c1C(C)=O	-17	30	9	18	79*	84*
COc1ccccc1CNc1nc(NCC2CC2)nc2ccsc12	·	·	·	·	80*	92*
O=c1[nH]c(-c2ccccc2F)nc2c1sc(=S)n2Cc1ccccc1	-11	-2	18	18	66*	69*

Assay outcomes deposited in PubChem BioAssay by Sanford-Burnham Center for Chemical Genomics.
